PfGluPho inh: PfG6PD (Plasmodium falciparum) enzyme inhibition; hit rate 0.78% among 350,000; inhibition, % at 20 µM; PfGluPho enzyme, NADPH resazurin-diaphorase fluorescence;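 active = inhibition reaching at least a set limit at 20 µM in the primary screen, cut at about 59% in these data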;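 also: 0% = DMSO wells with substrate and 100% = DMSO wells lacking glucose-6-phosphate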
CRFBP-R2 block: blocks CRF-induced signaling of the CRF-BP/CRF-R2 complex. HEK293 CRF-R2/CRF-BP, CRF-induced calcium fluorescence. inhibition, % at 11.8 µM. hit rate 0.59% among 350,000. AID 588475;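 active = inhibition of the ligand-induced calcium signal above about 50% at the single tested concentration, limit read from the data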
CRFR2-BP ag: CRF-BP/CRF-R2 complex agonism; hit rate 0.46% among 350,000; activation, % at 13.2 µM; AID 588473; HEK293 CRF-R2/CRF-BP, calcium dye fluorescence (FLIPR); percent of saturating CRF peptide response;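 active = activation of at least 50%, plus an integration ratio under a set limit after plate pattern correction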;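 also: plate controls were neutral control wells without compound for no effect and CRF at EC100 for full effect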
aDG glyco act: increases alpha dystroglycan glycosylation. Pro5-aDG cells, alpha-DG glycosylation AlphaScreen (IIH6); 0% Pro5, 100% B10-LARGE cell signal. activation, % at 10 µM. hit rate 0.22% among 360,000. AID 624168;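 active = activation of at least 8% versus controls, or a plate z-score of at least 8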;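 also: Pro5 are CHO cells carrying HIG-tagged alpha-DG that lacks glycosylation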
FAS-TE inh: inhibitors of human fatty acid synthase thioesterase domain. P49327. recombinant FAS-TE, OMFH fluorogenic substrate, fluorescence endpoint. inhibition, % at 15 µM. hit rate 0.67% among 360,000. AID 602261;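 active = compounds whose normalised, plate-corrected inhibition of enzyme fluorescence in the single-dose primary screen is 50% or more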;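 also: 0% = DMSO with enzyme and 100% = substrate without enzyme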
Cardio protect: myocardial damage modulation in H9c2 cells; H9c2 cardiomyocytes, H2O2 injury protection, ATPLite, 2 h; protection from H2O2 cell death, % at 20 µM; hit rate 0.63% among 360,000; AID 588492;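 active = compounds giving at least 50% protection of heart cells from peroxide-induced death in the single-dose screen, raw or plate-pattern-corrected value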;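 also: 0% = DMSO wells with peroxide and 100% = DMSO wells without peroxide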
PfG6PD confirm: PfG6PD inhibition, single-dose confirmed; shares compounds with PfGluPho inh; recombinant PfGluPho, NADPH-diaphorase-resazurin fluorescence; inhibition, % at 20 µM; hit rate 34% among 2,400; AID 504753;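 active = inhibition of at least 50% at 20 µM in any single replicate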;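 also: 0% = DMSO with substrate and 100% = DMSO lacking glucose-6-phosphate substrate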
Diaph ctr 10uM: diaphorase inhibition or oxidation at 10 uM NADPH. shares compounds with PfGluPho inh. diaphorase-coupled resazurin reduction, fluorescence, NADPH 10 uM. inhibition, % at 20 µM. hit rate 39% among 820. AID 504862;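 active = average inhibition reaching 50% or more with the compound at 20 µM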;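 also: resorufin red fluorescence formed as diaphorase reduces resazurin using NADPH; 0% = DMSO with enzyme and 100% = DMSO without enzyme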
Diaphorase 30uM: counter-screen for P. falciparum G6PD inhibitors: diaphorase inhibitors, oxidizers | shares compounds with PfGluPho inh | Diaphorase/resazurin coupled assay, resorufin fluorescence, 30 uM NADPH | inhibition, % at 20 µM | hit rate 29% among 820 | AID 504863;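 active = inhibition averaging 50% or more, tested at 20 µM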;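 also: 0% = DMSO with enzyme and 100% = DMSO wells lacking diaphorase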
* = called active by the depositor; x = no result shown. In the library only some 3.2% were active in any assay of this set; here they are far more common.

SMILES	PfGluPho inh	CRFBP-R2 block	CRFR2-BP ag	aDG glyco act	FAS-TE inh	Cardio protect	PfG6PD confirm	others
COc1ccc(N/C=C2\CCc3ccccc3C2=O)cc1	90.5*	-17.3	7.7	0.2	14.6	-24.5	45.9
COc1c(Cl)cccc1-c1cn2ccc(C)cc2n1	83.4*	13.6	-0.9	0.4	5.2	-11.0	28.7
O=C(CSc1nnc(SCc2ccccc2Cl)s1)N/N=C/c1c[nH]c2ccccc12	88.8*	4.0	-2.0	1.3	8.7	-14.5	37.2
O=C(CSc1nnc(-c2ccc(O)cc2)n1Cc1ccco1)N1CCc2ccccc2C1	-10.7	11.4	0.2	0.2	-6.2	-5.1	x
CCOC(=O)c1sc(N)c(C(=O)Nc2ccccc2)c1C	63.5*	8.2	-1.8	-0.7	1.5	-6.2	15.5
CC(C)=CCOc1c2ccoc2cc2oc(=O)ccc12	72.4*	-1.6	-2.1	-0.2	9.1	3.3	30.6
O=C(Cn1c2ccccc2c(=O)c2ccccc21)Nc1cccc(F)c1	5.8	-9.7	1.6	-0.2	-9.3	-3.2	x
CCn1c(SCC(=O)c2ccc3c(c2)OCCO3)nnc1-c1ccco1	23.4	9.3	0.0	0.3	-4.9	16.3	x
Cc1c(C(=O)Nc2ccncc2)sc2nc(-c3ccc(F)cc3)cn12	84.1*	-18.8	3.9	0.9	-0.9	-27.5	9.8
O=C1CC2c3ccccc3C1C1C(=O)N(Cc3ccccc3)C(=O)C21 (stereo unspecified)	-0.5	4.0	0.1	0.0	0.1	7.1	x
O=C(CCc1ccccc1)NNC(=O)c1ccc(F)cc1	0.4	1.6	-0.1	0.2	-8.8	-0.5	x
COc1cc(N)c2ncccc2c1Br	57.3	-10.1	1.5	0.0	-11.4	-5.1	x
CCCOc1cc(NCc2ccccc2)c2ncn(C(C)C)c2c1	77.4*	-55.5	-1.8	0.2	16.3	-13.8	32.8
COC1=C(Br)C(=O)c2nc(C)ccc2C1=O	101.1*	34.5	2.0	-0.4	7.3	-20.5	73.7*	Diaph ctr 10uM=46.2;Diaphorase 30uM=37.2
O=S(=O)(Cc1cccc(F)c1)c1c[nH]c2ccccc12	85.9*	-17.3	0.8	-0.3	-7.0	-4.2	40.8
COc1cc(/C=C2\CCC(C3CCCC3)C2=O)ccc1OC(C)C (stereo unspecified)	5.1	7.9	0.2	-0.1	8.4	-3.8	x
CCOC1=C2[C@@H](CN(S(=O)(=O)c3ccc(C)cc3)[C@H]2c2ccccc2Cl)[C@H]2C(=O)NC(=O)[C@H]2C1	x	x	x	0.1	3.1	5.1	x
CCn1c(O)c(C=Nc2ccccc2)sc1=S	68.2*	-11.6	1.9	x	x	x	14.9
COc1ccccc1CN(C)C(=O)COC(=O)c1cc(C)oc1C	1.9	2.7	0.4	-0.2	-3.1	-4.6	x
Cc1ccccc1Nc1c(F)c(F)c(F)c(F)c1C(=O)O	-10.8	-10.0	0.1	-0.5	0.8	-10.8	x
CCOc1cc(/C=C2\SC(=S)N(C(C(=O)O)c3ccccc3)C2=O)ccc1O (stereo unspecified)	-45.8	-26.0	36.0	-0.2	8.2	1.1	x
Cc1ccc2nc(SCC(=O)N/N=C/c3ccco3)cc(C)c2c1	68.9*	9.2	0.2	-0.1	-0.3	5.6	49.9*	Diaph ctr 10uM=66.5*;Diaphorase 30uM=35.9
COc1ccc(N2C3=C(CC4=C2CCCC4=O)C(=O)CCC3)cc1	96.9*	-12.2	0.6	-0.4	-5.8	19.7	19.4
O=C(Cc1ccc2c(c1)OCCO2)Nc1ccc(Cl)c(S(=O)(=O)N2CCOCC2)c1	5.4	11.5	-0.2	-0.3	7.7	-9.8	x
O=[N+]([O-])c1ccc2nc(C(O)C(O)c3nc4ccc([N+](=O)[O-])cc4[nH]3)[nH]c2c1 (stereo unspecified)	-20.1	8.1	-2.1	0.4	18.8	17.9	x
SMILES	PfGluPho inh	CRFBP-R2 block	CRFR2-BP ag	aDG glyco act	FAS-TE inh	Cardio protect	PfG6PD confirm	others
CC(OC(=O)Cc1n[nH]c(=O)c2ccccc12)C(=O)Nc1ccc(S(N)(=O)=O)cc1 (stereo unspecified)	-2.4	12.5	0.3	0.2	-0.9	48.3	x
Oc1ccc(N2CCN(C(c3cccs3)c3nnnn3CCc3ccccc3)CC2)cc1 (stereo unspecified)	66.3*	-15.6	1.9	-0.1	-4.6	15.6	8.1
COc1ccc(C(CNC(=O)c2cc(F)c(F)c(F)c2F)N2CCOCC2)cc1 (stereo unspecified)	-5.3	3.2	-4.9	1.7	10.1	-5.8	x
COC(=O)C[C@@H]1C=C[C@@H](NC(=O)NC2CCCC2)[C@@H](CO)O1	x	x	x	-0.3	x	x	x
O=C(CCC(=O)NNC(=O)c1ccc([N+](=O)[O-])cc1)NCc1ccccc1	-10.1	21.8	9.6	-0.2	3.8	-2.9	x
C/C(CC(=O)Nc1cccc(Cl)c1Cl)=N\NC(=O)c1ccccc1N	17.9	-22.9	12.8	0.0	-3.1	12.2	x
COC(=O)c1cc(Br)c(=O)n(CCc2ccccc2)c1	0.2	-0.2	-1.0	0.0	1.0	6.8	x
COc1cccc(NC(=O)c2ccc3c(c2)N(C)CCS3)c1	94.2*	-6.4	0.5	1.7	8.2	-8.8	26.5
CC(C)(C)S(=O)N1Cc2cc(=O)n(Cc3ccccc3)c(CCO)c2[C@H]1CCO (stereo partly specified)	-1.2	-6.1	0.6	0.7	-8.6	6.0	x
Nc1nc2c(Cl)ccc(Cl)c2s1	29.7	-1.4	-2.8	-0.2	-1.3	-6.0	x
Cc1ccc(S(=O)(=O)Nc2ccc3[nH]c(=O)[nH]c3c2)c(C)c1	49.0	-7.6	1.1	-0.3	-3.6	-8.6	20.4
Cc1nc2ccc(Nc3nc4cc(S(=O)(=O)N5CCOCC5)ccc4o3)cc2s1	92.7*	-10.1	5.1	0.6	3.9	-1.6	54.3*	Diaph ctr 10uM=18.6;Diaphorase 30uM=23.6
Cc1cc(C)n2c(=S)[nH]nc2n1	71.0*	9.0	-0.7	-0.2	-3.0	14.2	19.6
O=C(NCCn1cc(SCc2ccc(F)cc2)c2ccccc21)c1c(F)cccc1F	86.1*	-7.9	-0.7	0.6	32.1	-17.0	-11.4
CCOC(=O)c1sc(NC(=O)c2cccnc2)c(C#N)c1C	1.9	49.0	0.5	-0.1	-0.1	7.7	x

Screens: PubChem BioAssay, Sanford-Burnham Center for Chemical Genomics
